# Among all 4,300 compounds or so, about 60 (1%) were called active.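 The calls were made as follows: active = inhibition of labelled peptide binding to the formyl peptide receptor of at least 65%; inactive = the rest.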 This excerpt belongs to a sample that is enriched for actives.
# Target: fMet-Leu-Phe receptor (Homo sapiens) (UniProt P21462)
# Test: FPR binders displacing fluorescent formyl peptide, primary screen, U937-FPR cells, fMLFK-FITC, flow cytometry (AID 362);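 as to inhibition: plate controls were buffer control wells for no effect and unlabeled fMLFF blocking peptide for full effect; higher means less cell fluorescence so more probe displaced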
# Settings: fMLFK-FITC displacement; stronger effect = higher value, concentration not given here
# Chain of fMet-Leu-Phe receptor (Homo sapiens) (P21462 whole entry, looked up): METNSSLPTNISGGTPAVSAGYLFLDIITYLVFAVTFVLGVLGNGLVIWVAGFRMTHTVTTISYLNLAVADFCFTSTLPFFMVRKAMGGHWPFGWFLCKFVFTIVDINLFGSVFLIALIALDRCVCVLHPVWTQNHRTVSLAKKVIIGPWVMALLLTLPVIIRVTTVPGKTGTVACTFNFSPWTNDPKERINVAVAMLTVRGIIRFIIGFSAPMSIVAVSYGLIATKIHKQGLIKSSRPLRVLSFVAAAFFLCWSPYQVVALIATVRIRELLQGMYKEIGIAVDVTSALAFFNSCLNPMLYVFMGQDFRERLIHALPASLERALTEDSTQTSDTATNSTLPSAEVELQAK
row,Compound,inhibition
1,CCOC(=O)c1cnc2ccc(OCC)cc2c1N1CCCCCC1,25.2% (inactive)
2,Cc1cc(NC(=O)CSc2nc3ccccc3c(=O)n2CC2CCC(C(=O)NCCc3ccccc3)CC2)no1 (stereo not drawn),inactive
3,CCc1cc2c(=O)c(Oc3ccccc3)c(C(F)(F)F)oc2cc1OC,inactive
4,CCc1cc2c(=O)c(-c3nc4ccccc4n3C)c(C(F)(F)F)oc2cc1O,inactive
5,O=C(CSc1nc2ccccc2c(=O)n1CC1CCC(C(=O)NCc2ccccc2Cl)CC1)NC1CCCC1 (stereo not drawn),4.5% (inactive)
6,COc1ccc2c(=O)c(-c3ccccc3OC)c(C(F)(F)F)oc2c1,inactive
7,COc1ccccc1-c1c(C(F)(F)F)oc2cc(OC(=O)C(C)C)ccc2c1=O,92% (active)
8,COc1cc2c(C(=O)NCCc3ccc(Cl)cc3)cn(CC(C)C)c(=O)c2cc1OC,inactive
9,CCN(Cc1ccccc1)Cc1c(O)ccc2c(=O)c(Oc3ccc(OC)cc3)c(C(F)(F)F)oc12,inactive
10,COc1ccc(C2C(C(=O)OC3CCCC3)=C(C)NC3=C2C(=O)CCC3)c(OC)c1OC (stereo not drawn),inactive
11,CC1CC(C)CN(C(=O)c2cn(C3CCCC3)c(=O)c3c2c2ccccc2n3C)C1 (stereo not drawn),inactive
12,CCOc1ccc2c(=O)c(Oc3ccccc3)c(C(F)(F)F)oc2c1,inactive
13,CC1CCc2c(sc(NC(=O)C3CCCCC3C(=O)O)c2C(=O)OC(C)C)C1 (stereo not drawn),3% (inactive)
14,O=C(O)c1ccc([N+](=O)[O-])c2c1NC(C(=O)O)C1CC=CC21 (stereo not drawn),inactive
15,O=S(=O)(NC1CCCC1)c1cccc2nsnc12,inactive
16,O=C(C1CCCN(S(=O)(=O)c2ccccc2)C1)N1CCCCC1 (stereo not drawn),7.6% (inactive)
17,COCCOC(=O)C1=C(C)NC2=C(C(=O)C(C(=O)OC)C(C)C2)C1c1cccc(O)c1 (stereo not drawn),4.6% (inactive)
18,CCCc1cc(=O)oc2cc(OC(C)=O)ccc12,17.6% (inactive)
19,CCC(C)C(NC(=O)C(CC(=O)OCc1ccccc1)NC(=O)OC(C)(C)C)C(=O)NC(Cc1ccccc1)C(N)=O (stereo not drawn),inactive
20,COc1ccc(Oc2c(C(F)(F)F)oc3cc(OC(C)C(=O)OCCC(C)C)ccc3c2=O)cc1 (stereo not drawn),8% (inactive)
21,COc1ccc(N2C(=O)C3C4C=CC(C4)C3C2=O)cc1OC (stereo not drawn),inactive
22,CCCN(CCC)CCNC(=O)c1cn(CC(C)C)c(=O)c2cc(OC)c(OC)cc12,inactive

row,Compound,inhibition
1,CC1=C(C)C/S(=N\S(=O)(=O)c2ccccc2)N(S(=O)(=O)c2ccccc2)C1 (stereo not drawn),103% (active)
2,COc1cc(C2C(C(=O)OC3CCCCCC3)=C(C)NC3=C2C(=O)CC(C)(C)C3)cc([N+](=O)[O-])c1O (stereo not drawn),59.7% (inactive)
3,CCCCCCc1cc2c3c(c(=O)oc2cc1OCC(=O)O)CCC3,74.7% (active)
4,CCOc1cc(C2Nc3c(ccc4ccccc34)C3=C2CCCC3=O)cc(Br)c1O (stereo not drawn),inactive
5,CCCc1cc2c(=O)c(-c3nc(C)cs3)coc2cc1OC(C)=O,inactive
6,COC(=O)C1C(=O)C2=C(CC1C)NC(C)=C(C(=O)OCCOC(C)C)C2c1ccc(OC)cc1 (stereo not drawn),76.1% (active)
7,CCOC(=O)c1c(-c2ccc(C)cc2)csc1NC(=O)C1CCCCC1C(=O)O (stereo not drawn),15.5% (inactive)
8,CC(C)c1ccc(C2C3=C(CC(C)(C)CC3=O)Nc3[nH]n(-c4ccccc4)c(=O)c32)cc1 (stereo not drawn),57% (inactive)
9,Cc1cc(NC(=O)C2CCCCC2C(=O)O)nn1Cc1ccc(Cl)cc1 (stereo not drawn),3% (inactive)
10,CCOc1ccccc1C(=O)NC1(C(F)(F)F)C(=O)Nc2c1c(=O)[nH]c(=O)n2-c1ccccc1 (stereo not drawn),63.1% (inactive)
11,CCCc1cc2c(=O)c(-c3ccc(C(=O)OCC)o3)c(C(=O)OCC)oc2cc1OC,7.1% (inactive)
12,O=C(CSc1c2c(nc3ccccc13)CCCC2)Nc1ccc2c(c1)OCCO2,inactive
13,CCOc1ccc(C2C(C(=O)OC3CCCCC3)=C(C)NC3=C2C(=O)CCC3)cc1OC (stereo not drawn),20.2% (inactive)
14,CCOC(=O)c1c(NC(=O)C2C3CCC(C3=C(C)C)C2C(=O)O)sc2c1CCCCCCC2 (stereo not drawn),95.1% (active)
15,COc1cc(C2C3=C(CC(C)(C)CC3=O)OC3=C2C(=O)CC(C)(C)C3)ccc1OC(=O)c1cccc(C)c1,12.3% (inactive)
16,CCOC(=O)c1c(NC(=O)C2CCCCC2C(=O)O)sc(C)c1-c1ccc(Cl)cc1 (stereo not drawn),77.1% (active)
17,O=c1oc2cc(O)cc(O)c2c2c1CCC2,81.6% (active)
18,CCOC(=O)C1=C(C)NC2=C(C(=O)C(C(=O)OC)C(C)C2)C1c1ccc(N(C)C)cc1 (stereo not drawn),10% (inactive)
19,CC(c1ccccc1)N1C(=O)/C(=C/c2c(N3CCCCC3)nc3ccccn3c2=O)SC1=S (stereo not drawn),inactive
20,CCOc1cc2oc(C(F)(F)F)c(Oc3ccccc3)c(=O)c2cc1CC,27.9% (inactive)
21,CCCc1ccc(Oc2c(C(F)(F)F)oc3cc(OC(C)=O)ccc3c2=O)cc1,46.4% (inactive)
22,N#CCCN(C(=O)c1cc(Cl)ccc1NS(=O)(=O)c1cccc2nsnc12)C1CCCCC1,73% (active)

row,Compound,inhibition
1,COc1cc2c(C(=O)N(C)c3cccc(Cl)c3)cn(CC(C)C)c(=O)c2cc1OC,inactive
2,COc1cccc(C(C2C(=O)CC(C)(C)CC2=O)C2C(=O)CC(C)(C)CC2=O)c1,53.4% (inactive)
3,CCOC(=O)C1CCC(CN(Cc2ccc(Cl)cc2)S(=O)(=O)c2ccc([N+](=O)[O-])cc2)CC1 (stereo not drawn),inactive
4,CCCN(CCC)Cc1c(O)ccc2c(=O)c(Oc3ccc(OC)cc3)c(C(F)(F)F)oc12,inactive
5,COc1ccc(C2C(C(=O)OC3CCCCC3)=C(C)NC3=C2C(=O)CC(c2ccc(Cl)cc2)C3)cc1OC (stereo not drawn),77.5% (active)
6,CC(=O)N1CCCc2cc(S(=O)(=O)NC(C(=O)Nc3nc4ccc(C)cc4s3)C(C)C)ccc21 (stereo not drawn),inactive
7,CCCOC(=O)C1=C(C)NC2=C(C(=O)C(C(=O)OC)C(C)C2)C1c1ccc(N(C)C)cc1 (stereo not drawn),23.6% (inactive)
8,CC1(C)CC(=O)C(C(c2ccc3ccccc3c2)C2C(=O)CC(C)(C)CC2=O)C(=O)C1,80.9% (active)
9,CCN(CCCNC(=O)Cn1cnc2sc(C)c(S(=O)(=O)N3CCC(C)CC3)c2c1=O)c1cccc(C)c1,inactive
10,CC(C)CCn1c(CN2CCN(C(c3ccccc3)c3ccccc3)CC2)nc2c1c(=O)n(C)c(=O)n2C,inactive
11,CCOC(=O)CSc1nc2ccccc2c(=O)n1CC1CCC(C(=O)NCCc2ccccc2)CC1 (stereo not drawn),inactive
12,CN1C(=O)NC(c2cccc([N+](=O)[O-])c2)C2=C1CC(C)(C)CC2=O (stereo not drawn),inactive
13,COc1ccc(C(C2C(=O)CC(C)(C)CC2=O)C2C(=O)CC(C)(C)CC2=O)cc1OC,24.6% (inactive)
14,CCN(C(=O)c1cccc(F)c1)c1ccc(C(O)(C(=O)OC)C(F)(F)F)cc1 (stereo not drawn),85.1% (active)
15,CC(=O)c1ccc(N2CCN(C(=O)c3cn(CC(C)C)c(=O)c4c3c3ccccc3n4C)CC2)cc1,2.2% (inactive)
16,CCCCCCOC(=O)C1=C(C)NC(=O)NC1c1cc(OC)c(O)c(OC)c1 (stereo not drawn),inactive
17,CCCOC(=O)c1c(NC(=O)C2CCCCC2C(=O)O)sc2c1CCC2 (stereo not drawn),47.3% (inactive)
18,O=C1c2cccc3cccc(c23)C(=O)N1CC1CCN(C(=O)C23CC4CC(CC(C4)C2)C3)CC1,inactive
19,COc1c(OC(C)=O)ccc(C2Nc3ccc4ccccc4c3C3=C2C(=O)CC(C)(C)C3)c1[N+](=O)[O-] (stereo not drawn),inactive
20,CC1=C(C(=O)OC2CCCCC2)C(c2ccc(Cl)c([N+](=O)[O-])c2)C2=C(CCCC2=O)N1 (stereo not drawn),inactive
21,Cc1cc(C)c(S(=O)(=O)NCC2CCC(C(=O)NCCc3ccc(Cl)cc3)CC2)c(C)c1 (stereo not drawn),18.5% (inactive)
22,COCCOC(=O)C1=C(C)NC2=C(C(=O)C(C(=O)OC)C(C)C2)C1c1ccc(N(C)C)cc1 (stereo not drawn),64% (inactive)

row,Compound,inhibition
1,CCCCc1cc(=O)oc2cc(OCC(=O)OCC)c(Cl)cc12,inactive
2,CCOC(=O)C1=C(C)NC2=C(C(=O)C(C(=O)OC)C(C)C2)C1c1ccccc1OC(C)C (stereo not drawn),10.1% (inactive)
3,CCOC(=O)c1cnc2ccc(OC)cc2c1NC1CCCCC1,99.3% (active)
4,CCOc1ccccc1C(=O)NC1(C(F)(F)F)C(=O)Nc2c1c(=O)[nH]c(=O)n2-c1ccc(C)cc1 (stereo not drawn),65.3% (active)
5,CCOC(=O)c1c(-c2ccc(OC)cc2)csc1NC(=O)C1CCCCC1C(=O)O (stereo not drawn),3% (inactive)
6,O=C(O)c1cccc2c1NC(C(=O)O)C1CC=CC21 (stereo not drawn),4.5% (inactive)
7,CCOC(=O)c1c(NC(=O)C2C3CCC(C3)C2C(=O)O)sc(C)c1-c1ccc(C(C)(C)C)cc1 (stereo not drawn),63.6% (inactive)
8,CCCc1cc2c(=O)c(-c3ccc(C(=O)OCC)o3)coc2cc1OC(C)=O,16.9% (inactive)
9,O=c1oc2cc(O)ccc2c2c1CCC2,7% (inactive)
10,CCc1cc2c(=O)c(Oc3ccccc3)c(C(F)(F)F)oc2cc1OC(C)=O,121% (active)
11,CC(=O)Oc1ccc2c(=O)c(Oc3cc(C)cc(C)c3)c(C(F)(F)F)oc2c1,9.4% (inactive)
12,COc1cc2c(C(=O)O)cn(CC(C)C)c(=O)c2cc1OC,inactive
13,CCCCOc1cc(OCCCC)c2c3c(c(=O)oc2c1)CCC3,92.8% (active)
14,CCOCCOC(=O)C1=C(C)NC2=C(C(=O)C(C(=O)OC)C(C)C2)C1c1cccc(Cl)c1 (stereo not drawn),30.9% (inactive)
15,CCOC(=O)C1CCN(C(=O)c2cn(CC(C)C)c(=O)c3cc(OC)c(OC)cc23)CC1,11.2% (inactive)
16,CCCOCCOC(=O)C1=C(C)NC2=C(C(=O)C(C(=O)OC)C(C)C2)C1c1ccc(C)o1 (stereo not drawn),53.7% (inactive)
17,CCOC(=O)c1ccc(-c2c(C(F)(F)F)oc3cc(O)c(CC)cc3c2=O)o1,79.1% (active)
18,COC(=O)C1C(=O)C2=C(CC1C)NC(C)=C(C(=O)OCCOC(C)C)C2c1ccc(N(C)C)cc1 (stereo not drawn),79.4% (active)
19,CCOC(=O)C1C(c2cccc([N+](=O)[O-])c2)NC(=O)NC1(O)C(F)(F)F (stereo not drawn),inactive
20,CC1(C)C2([N+](=O)[O-])CN3CC1([N+](=O)[O-])CN(C2)C3C(O)C(O)C(O)C(O)CO (stereo not drawn),inactive
21,CCCOCCOC(=O)C1=C(C)NC2=C(C(=O)C(C(=O)OC)C(C)C2)C1c1cccc(OC)c1 (stereo not drawn),37.6% (inactive)
22,CCOC(=O)c1c(NC(=O)C2CCCCC2C(=O)O)sc2c1CCC(C(C)(C)C)C2 (stereo not drawn),71.7% (active)
